Test results as given in PubChem BioAssay AID624288 (National Center for Advancing Translational Sciences (NCATS), 2012).
In all, about 340,000 compounds went through this assay and about 1,400 (0.41%) were called active. Where a call stands in place of a potency, no number is given. Inconclusive results (about 4%) are left out. The call rests on the fitted dose curve; cell line not stated here. This excerpt belongs to a sample that is enriched for actives.

assay: qHTS for Antagonists of gsp, the Etiologic Mutation Responsible for Fibrous Dysplasia/McCune-Albright Syndrome: qHTS; conditions: gsp-mutant cells, cAMP HTRF, 30 min; series mostly up to 76.9 µM; further: nearly all actives have a fitted effect of over 65% in size
How it was run: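 HTRF cAMP read-out (cAMP-d2 plus anti-cAMP antibody-K in lysis buffer, 30 min RT). Before lysis, cells are exposed to compounds with […] for 30 min at 37C in DPBS containing Ca/Mg, BSA and Tween 20.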
Potency means the concentration at half of the fitted maximal effect.

| Structure (SMILES) | Potency |
| --- | --- |
| O=C(O)c1ccccc1/C=N/Nc1ccc(S(=O)(=O)Nc2ccc(Cl)cc2)cc1[N+](=O)[O-] | inactive |
| O=C(CCc1ccccc1)Nc1ncc([N+](=O)[O-])s1 | inactive |
| CN(C(=O)c1cccc(NC(=O)Cc2ccc(NC(=O)C3CCN(C(=O)C4CCCCC4)CC3)cc2)c1)C1CCC1 | inactive |
| COc1ccc(/C=C2\SC(=S)N(CC(=O)NNC(=O)c3ccncc3)C2=O)cc1 | inactive |
| Cc1ccc(/C=C2/SC(=S)N(CCC(=O)NCCCN3CCOCC3)C2=O)cc1 | inactive |
| O=c1ccn([C@@H]2O[C@H](CNS(=O)(=O)c3cc4ccccc4s3)[C@@H](O)[C@H]2O)c(=O)[nH]1 | inactive |
| O=c1c2ccccc2c(-c2ccc(F)cc2)nn1-c1ccc(C(F)(F)F)cc1 | inactive |
| CSc1ncc(Cl)c(C(=O)Nc2cc(C)ccc2C)n1 | inactive |
| CCOc1ccccc1NC(=S)C(=C([O-])c1ccc2c(c1)OCCO2)[n+]1ccc(CC)cc1 | inactive |
| O=C(CC(=O)c1cccnc1)c1ccccc1 | inactive |
| C(=N\N1CCN(c2ccccn2)CC1)/C1=C(N2CCOCC2)C(=C/c2ccccc2)/CC1 | inactive |
| CS(=O)(=O)N(CC(=O)Nc1ccc(Cl)c(Cl)c1)C1CCCCC1 | inactive |
| CC(C)CN1CC(C)C(=O)N(c2ccccc2)C1=S (stereo not drawn) | inactive |
| O=C(O)c1ccc(-n2nc(-c3ccccc3)c3ccccc3c2=O)cc1 | 44.7 µM (active) |
| COC(=O)C1CC2=C(CC(C)(C)CC2=O)N(c2ccccc2)C1=O (stereo not drawn) | inactive |
| Cc1ccc(NC(=O)Nc2nnc(-c3ccncc3)s2)cc1 | 50.1 µM (active) |
| Cc1ccc(C(=O)O)c(NC=O)c1OCc1ccccc1 | inactive |
| Cc1nn(Cc2ccc(F)cc2)c(C)c1NC(=O)c1noc2c1CCc1ccccc1-2 | 35.5 µM (active) |
| Cc1ccc(S(=O)(=O)N2CCC(C(=O)N3CCCCCCC3)CC2)cc1 | inactive |
| Cc1ccc(S(=O)(=O)CC(=O)Nc2nnc(C)s2)cc1 | inactive |
| COc1cccc(C2c3[nH]c4ccccc4c3CCN2Cc2cccc(C)n2)c1 (stereo not drawn) | 39.8 µM (active) |
| Cc1nn(Cc2ccc(F)cc2)c(C)c1NC(=O)c1cccnc1Cl | inactive |
| O=C(O)c1ccccc1NC(=O)c1ccccc1-c1ccccc1C(=O)O | inactive |

| Structure (SMILES) | Potency |
| --- | --- |
| O=C(CCCCCn1c(=S)[nH]c2cc3c(cc2c1=O)OCO3)N1CCN(c2ccc(F)cc2)CC1 | inactive |
| COC(C[C@@H](O)C[C@H](O)[C@H](C)OCc1ccccc1)OC | 50.1 µM (active) |
| CCOC(=O)c1ccccc1NC(=O)CSc1nc2c(sc(=S)n2CC)c(=O)[nH]1 | inactive |
| CC(C)=CCc1ccc(O)c(=O)cc1C(C)C | inactive |
| CC(C)c1c(C(=O)N/N=C/c2ccc(-c3ccccc3)cc2)nnn1-c1nonc1N | inactive |
| Cc1c(NS(=O)(=O)c2cccc(C(=O)Nc3ccc(SC(F)F)cc3)c2)c(=O)n(-c2ccccc2)n1C | inactive |
| CCc1ccc(NC(=O)Nc2ccncc2)cc1 | inactive |
| CCC1([N+](=O)[O-])COC(c2ccc(C)cc2)OC1 (stereo not drawn) | inactive |
| CCSc1nsc(NC(=O)Nc2ccccc2OC)n1 | inactive |
| Cc1nn(-c2ncccn2)c2c1C(=O)CC(C)(C)C2Br (stereo not drawn) | inactive |
| O=C(Nc1c[nH]c(=O)[nH]c1=O)OCc1ccccc1 | inactive |
| O=C(CNC(=O)c1cc(S(=O)(=O)N2CCOCC2)ccc1N1CCCC1)Nc1ccc(F)c(F)c1 | inactive |
| O=C(NN=Cc1ccc([N+](=O)[O-])cc1)C1CC1 | inactive |
| CC(Nc1ccc([N+](=O)[O-])cc1[N+](=O)[O-])c1ccccc1 (stereo not drawn) | inactive |
| COc1ccc(-c2nn(-c3ccccc3)cc2/C=C2/SC(=S)N(CCCC(=O)O)C2=O)c(C)c1 | 31.6 µM (active) |
| c1ccc(CCc2ccccn2)cc1 | inactive |
| N#Cc1c(-c2ccccc2)nc(SCc2cccc(C(F)(F)F)c2)[nH]c1=O | 50.1 µM (active) |
| O=C(NCCc1ccccc1)c1cccc(NC(=O)c2ccccc2)c1 | inactive |
| COc1ccc(/C=C2\SC(=O)N(CCC(=O)NC3CCS(=O)(=O)C3)C2=O)cc1 (stereo not drawn) | inactive |
| C=C(C)C(=O)Nc1cccc(C(C)=O)c1 | inactive |
| COc1ccc(S(=O)(=O)N(C)C[C@@H]2Oc3ccc(NC(=O)Nc4c(C)noc4C)cc3C(=O)N([C@H](C)CO)C[C@@H]2C)cc1 | 7.94 µM (active) |
| Cc1cc(NC(=O)COc2ccc([N+](=O)[O-])cc2)no1 | inactive |
| NC1=NOC(=O)C1C1CCCCC1 (stereo not drawn) | inactive |

| Structure (SMILES) | Potency |
| --- | --- |
| CCc1ccc(C(=O)NNC(=O)C2CCN(c3ncnc4sc(C)c(C)c34)CC2)cc1 | inactive |
| CC(C)Cn1cnc2c(SCc3ccc(Cl)cc3)nc(N)nc21 | inactive |
| Fc1ccc2[nH]c3c(N4CCSCC4)ncnc3c2c1 | 28.2 µM (active) |
| COc1ccccc1CNC(=O)CCn1c(=O)sc2ccccc21 | inactive |
| CC(=O)Oc1ccc(OC(C)=O)c2c1C1C=CC2CC1 | inactive |
| COc1ccc(C2c3[nH]c4ccccc4c3CCN2CCCn2cccn2)cc1C (stereo not drawn) | inactive |
| O=C(Nc1ccc(NC(=O)c2ccc3c(c2)OCO3)cc1)c1cccc(Cl)c1 | inactive |
| O=C(COC(=O)c1ccccc1)Nc1cccc(S(=O)(=O)N2CCOCC2)c1 | inactive |
| O=C(CCl)NNc1nc(-c2ccccc2)c2cc(Cl)ccc2n1 | inactive |
| CS(=O)(=O)c1ccc2nc(NC(=O)c3ccc(Cl)nc3)sc2c1 | 31.6 µM (active) |
| Cc1cc(N2C(=O)C(=O)/C(=C(/O)c3ccc(Cl)cc3)C2c2cccc(Br)c2)no1 (stereo not drawn) | inactive |
| O=C(Nc1ccc2ccccc2c1)Nc1ccc2snnc2c1 | 31.6 µM (active) |
| Cc1nnc(SCC(=O)Nc2cccc(N)c2)n1-c1ccccc1 | inactive |
| O=C(Nc1c(Br)cc2c(c1Br)Cc1cc([N+](=O)[O-])ccc1-2)C(Cl)Cl | inactive |
| O=C(O)c1ccc(NS(=O)(=O)c2ccc3c(c2)C(=O)c2cc(S(=O)(=O)Nc4ccc(C(=O)O)cc4)ccc2-3)cc1 | inactive |
| O=C1CC(c2ccccc2)C(c2ccccc2)=NN1 (stereo not drawn) | inactive |
| Cc1nnc(NC(=O)c2ccc3nccnc3c2)s1 | inactive |
| COc1ccc(/C=C2/SC(=O)N(CCCCCC(=O)Nc3ccccc3C(=O)O)C2=S)cc1 | 22.4 µM (active) |
| O=C(/C=C/c1ccc(Cl)cc1Cl)c1cccnc1 | inactive |
| O=C(Nc1nc(-c2ccc3c(c2)OCO3)cs1)c1ccncc1 | 39.8 µM (active) |
| CCOC(=O)c1ccc2[nH]c(C)c(CN3CCN(C)CC3)c(=O)c2c1 | inactive |
| COc1ccc(C(=O)NC2CCCc3c2cnn3-c2cccc(C)c2C)c(OC)n1 (stereo not drawn) | 39.8 µM (active) |
